The values that follow come from PubChem BioAssay.

A short description of test [1]: compounds altering circadian rhythm period length – cell-based, LOPAC library, luminescence reporter (AID 2774).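 Also: values are relative to mean of DMSO wells on each plate.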 Particulars: circadian reporter cells, at 7 µM, actives lie on both sides.
The subject of test [2] is Hepatitis C virus NS3 helicase. Kind of test: blockers of NS3h binding to ssDNA – biochemical, fluorescence polarization, LOPAC1280 library, primary screen (AID 687035; in the data active = inhibition above about 37%). The settings on record: Purified HCV NS3 helicase, Cy5-dT15 ssDNA binding fluorescence polarization; stronger effect = higher value; concentration not given here.
Test [3] can be described thus: compounds altering Cy5-DNA-NS3h complex signal – biochemical, LOPAC1280, artefact control for HCV NS3 helicase inhibitor project (AID 687037). The settings on record: Cy5-DNA-NS3h complex fluorescence interference counterscreen.
Test [4] can be described thus: viability loss with induced miR-34 in A549 – imaging, A549 dox-inducible miR-34, nuclei and caspase counts, primary screen (AID 1347080;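 active = compounds whose cell count with miR-34 switched on is under 0.7 times the count with it off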). Particulars: A549 miR-34 inducible, Hoechst nuclei count, 48 h.
Test [5] can be described thus: blockers of cellular phospholipid synthesis – cell-based, LOPAC library, screen 4, primary screen (AID 1347384). Particulars: animal cells, phospholipid biosynthesis inhibition screen; at 10 µM.
Test [6] can be described thus: galactose survival enhancers in mitochondrial complex I cybrids – cell-based, galactose medium, ATP luminescence, primary screen (AID 1645843;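 active = z-score of at least 1.8 in each of two replicates, scored against plate mean and spread of sample wells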;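 also: positive z means more ATP and so rescue of galactose-driven cybrid death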). The settings on record: complex I mutant cybrid cells, 72 h, stronger effect = higher value.
The mark [7] stands for this setting: stronger effect = lower value, cell number ratio, induced over uninduced.
Where [8] appears, read: measured here: relative caspase fold change +Dox/-Dox.
The mark [9] stands for this setting: measured here: total cells with miR-34 induction, stronger effect = lower value.
The mark [10] stands for this setting: measured here: total cells without miR-34 induction.

The structures appear in SMILES notation. Active and inactive are the calls of the source. Unless noted, no rule for the calls is given here.

A word on the inhibition: it is the change of the read-out against control, counted positive when it falls. Turning to `COc1ccccc1N1CCN(CCN(C(=O)c2ccc(F)cc2)c2ccccn2)CC1`, the period change in test [1] was 0.22 h (inactive). Further, the inhibition in test [2] is -4% (inactive). In test [3], the fluorescence ratio (interference) was 0.9 (inactive). For the same compound, the results for the fold change in test [4] (setting [7]) and in test [4] (setting [8]) were 1.08 (inactive) and 1.52, respectively. Further, the results for the cell count in test [4] (setting [9]) and in test [4] (setting [10]) were 10200 and 9450, respectively. For the same compound, the compound was called inactive in test [5]. The z-score in test [6] was -0.25 (inactive).
Turning to `CCCn1c(=O)c2[nH]c(-c3ccc(S(=O)(=O)O)cc3)nc2n(CCC)c1=O`, the period change in test [1] was -0.005 h (inactive). For the same compound, in test [2], the inhibition is 0% (inactive). For the same compound, the fluorescence ratio (interference) in test [3] is 1 (inactive). Also, the values for the fold change in test [4] (setting [7]) and in test [4] (setting [8]) were 0.978 (inactive) and 2.81, respectively. The results for the cell count in test [4] (setting [9]) and in test [4] (setting [10]) were 10100 and 10400, respectively. In addition, in test [5], the result was inactive. For the same compound, the z-score in test [6] is 0.43 (inactive).
For the compound `Cc1cccc(C2CN(C)CCc3c2cc(O)c(O)c3Cl)c1` (stereo unspecified), the period change in test [1] is 0.11 h (inactive). For the same compound, in test [2], the inhibition is -4% (inactive). The fluorescence ratio (interference) in test [3] was 1 (inactive). Moreover, the figures for the fold change in test [4] (setting [7]) and in test [4] (setting [8]) were 0.998 (inactive) and 1.65, respectively. The figures for the cell count in test [4] (setting [9]) and in test [4] (setting [10]) were 6330 and 6340, respectively. For the same compound, in test [5], the compound was classed as inactive. In test [6], the z-score is -1.29 (inactive).
As to `NC1CCN(O)C1=O` (stereo unspecified), the period change in test [1] is 0.11 h (inactive). For the same compound, the inhibition in test [2] was 0% (inactive). The fluorescence ratio (interference) in test [3] was 1 (inactive). The fold change in test [4] (setting [7]) is 0.997 (inactive); in test [4] (setting [8]) it was 1.98. The cell count in test [4] (setting [9]) and in test [4] (setting [10]) was 10200 each time. Further, the call in test [5] was inactive. In addition, in test [6], the z-score was 0.075 (inactive).
In the case of `NC(Cc1cccc(-c2ccccc2CP(=O)(O)O)c1)C(=O)O` (stereo unspecified), the period change in test [1] is -0.07 h (inactive). For the same compound, the inhibition in test [2] is -5% (inactive). In addition, in test [3], the fluorescence ratio (interference) was 1 (inactive). Also, the fold change in test [4] (setting [7]) is 0.998 (inactive); in test [4] (setting [8]), 1.77. Moreover, the cell count in test [4] (setting [9]) came out at 10900; in test [4] (setting [10]), 11000. Besides, the outcome in test [5] was inactive. Moreover, in test [6], the z-score is 0.42 (inactive).
For `CC1C(=O)N(C)C(=O)c2nc[nH]c21` (stereo unspecified), the period change in test [1] is 0.13 h (inactive). In test [2], the inhibition is -3% (inactive). Moreover, the fluorescence ratio (interference) in test [3] was 0.9 (inactive). In addition, the values for the fold change in test [4] (setting [7]) and in test [4] (setting [8]) were 0.928 (inactive) and 1.21, respectively. In addition, the cell count was determined as 9940 in test [4] (setting [9]) and 10700 in test [4] (setting [10]). In test [5], the compound was called inactive. Moreover, in test [6], the z-score is 0.22 (inactive).
In the case of `NOCC(=O)O`, in test [1], the period change is -0.075 h (inactive). The inhibition in test [2] is -1% (inactive). In addition, in test [3], the fluorescence ratio (interference) is 1 (inactive). In addition, the fold change in test [4] (setting [7]) is 1.12 (inactive); in test [4] (setting [8]), 1.94. For the same compound, the values for the cell count in test [4] (setting [9]) and in test [4] (setting [10]) were 9990 and 8920, respectively. The call in test [5] was inactive. Also, the z-score in test [6] was 0.555 (inactive).
As for `CC(N)(C(=O)O)c1ccc(C(=O)O)cc1` (stereo unspecified), the period change in test [1] was -0.11 h (inactive). For the same compound, in test [2], the inhibition is -2% (inactive). Further, the fluorescence ratio (interference) in test [3] was 1 (inactive). Also, the fold change was 1.05 (inactive) in test [4] (setting [7]) and 1.27 in test [4] (setting [8]). For the same compound, the cell count in test [4] (setting [9]) was 11100; in test [4] (setting [10]), 10600. For the same compound, the outcome in test [5] was inactive. Also, in test [6], the z-score is 0.615 (inactive).
With `OC[C@H]1O[C@@H](n2cnc3cncnc32)[C@H](O)[C@@H]1O`, the period change in test [1] is 0.1 h (inactive). Further, the inhibition in test [2] is -4% (inactive). In test [3], the fluorescence ratio (interference) was 1 (inactive). The fold change in test [4] (setting [7]) is 1.03 (inactive); in test [4] (setting [8]) it was 1.29. Also, the cell count came to 10800 in test [4] (setting [9]) and 10600 in test [4] (setting [10]). Besides, the outcome in test [5] was inactive. The z-score in test [6] was -0.28 (inactive).
For the compound `COc1ccc2c(c1)CCC1C2CC[C@@]2(C)C1CC[C@@H]2NCCCCCCN1C(=O)C=CC1=O` (stereo partly specified), the period change in test [1] was -0.255 h (inactive). The inhibition in test [2] is 5% (inactive). The fluorescence ratio (interference) in test [3] is 0.8 (active). Moreover, the figures for the fold change in test [4] (setting [7]) and in test [4] (setting [8]) were 1.05 (inactive) and 1.05, respectively. In addition, the values for the cell count in test [4] (setting [9]) and in test [4] (setting [10]) were 9380 and 8930, respectively. The result in test [5] was inactive. In test [6], the z-score is 0.035 (inactive).
Take `N.N.O=C(O)C1(C(=O)O)CCC1.[Pt+2]`: in test [1], the period change was 0.07 h (inactive). For the same compound, the inhibition in test [2] is -3% (inactive). Besides, the fluorescence ratio (interference) in test [3] was 1 (inactive). In addition, the fold change in test [4] (setting [7]) was 1.04 (inactive); in test [4] (setting [8]), 1.42. Besides, the values for the cell count in test [4] (setting [9]) and in test [4] (setting [10]) were 6330 and 6070, respectively. Moreover, the result in test [5] was inactive. For the same compound, the z-score in test [6] is -0.53 (inactive).
`O=c1ccn([C@@H]2O[C@H](COP(=O)(O)OP(=O)(O)O)[C@@H](O)[C@H]2O)c(=O)[nH]1`: the period change in test [1] is 0.165 h (inactive). In addition, the inhibition in test [2] is -1% (inactive). Moreover, the fluorescence ratio (interference) in test [3] was 1 (inactive). Further, the fold change in test [4] (setting [7]) is 0.992 (inactive); in test [4] (setting [8]), 1.43. Besides, the cell count came to 9420 in test [4] (setting [9]) and 9500 in test [4] (setting [10]). Further, the call in test [5] was inactive. In test [6], the z-score is 0.745 (inactive).
Regarding `Nc1ccc(N2C(=O)c3ccccc3C2=O)c(Cl)c1`, the period change in test [1] is 0.15 h (inactive). Besides, the inhibition in test [2] was 0% (inactive). Also, the fluorescence ratio (interference) in test [3] is 1 (inactive). Besides, the fold change in test [4] (setting [7]) was 0.973 (inactive); in test [4] (setting [8]) it was 1.66. Moreover, the cell count stood at 10200 in test [4] (setting [9]) and 10500 in test [4] (setting [10]). Moreover, the result in test [5] was inactive. The z-score in test [6] is 0.45 (inactive).
On to `O=C(O)Cc1ccc(O)c(O)c1`, for which the period change in test [1] was -0.08 h (inactive). The inhibition in test [2] is -1% (inactive). Besides, the fluorescence ratio (interference) in test [3] was 1 (inactive). The results for the fold change in test [4] (setting [7]) and in test [4] (setting [8]) were 0.965 (inactive) and 1.22, respectively. The figures for the cell count in test [4] (setting [9]) and in test [4] (setting [10]) were 9890 and 10200, respectively. Further, the compound was classed as inactive in test [5]. Further, in test [6], the z-score is -0.87 (inactive).
For the compound `NC(=O)C(=O)O`, the period change in test [1] is 0.025 h (inactive). Besides, in test [2], the inhibition was -7% (inactive). Besides, the fluorescence ratio (interference) in test [3] is 0.9 (inactive). Moreover, the fold change was 1.05 (inactive) in test [4] (setting [7]) and 1.23 in test [4] (setting [8]). For the same compound, the results for the cell count in test [4] (setting [9]) and in test [4] (setting [10]) were 10900 and 10300, respectively. Also, the result in test [5] was inactive. Also, the z-score in test [6] is 0.585 (inactive).
Turning to `CCCC(=O)NCCc1c2n(c3ccc(OC)cc13)CCCc1ccccc1-2`, the period change in test [1] was 0.06 h (inactive). The inhibition in test [2] was 0% (inactive). Also, in test [3], the fluorescence ratio (interference) was 1 (inactive). Further, the figures for the fold change in test [4] (setting [7]) and in test [4] (setting [8]) were 1.08 (inactive) and 0.293, respectively. Also, the values for the cell count in test [4] (setting [9]) and in test [4] (setting [10]) were 8600 and 7960, respectively. Moreover, the result in test [5] was inactive. In addition, the z-score in test [6] is -0.27 (inactive).
With `c1ccc(CN2CCC3(CCCc4ccccc43)CC2)cc1`, the period change in test [1] is 0 h (inactive). Further, the inhibition in test [2] was -3% (inactive). The fluorescence ratio (interference) in test [3] was 1 (inactive). Also, the fold change in test [4] (setting [7]) is 1.19 (inactive); in test [4] (setting [8]), 0.602. In addition, the cell count in test [4] (setting [9]) is 7360; in test [4] (setting [10]), 6160. Besides, in test [5], the compound was called inactive. Moreover, the z-score in test [6] is -1.27 (inactive).
Turning to `Nc1ncnc2c1nc(Sc1ccc(Cl)cc1)n2C1OC2COP(=O)(O)O[C@@H]2[C@@H]1O` (stereo partly specified), the period change in test [1] is -0.015 h (inactive). In addition, the inhibition in test [2] was -8% (inactive). In addition, the fluorescence ratio (interference) in test [3] was 0.9 (inactive). The fold change in test [4] (setting [7]) is 1.01 (inactive); in test [4] (setting [8]), 1.25. The cell count in test [4] (setting [9]) and in test [4] (setting [10]) was 10500 each time. In addition, the compound was classed as inactive in test [5]. Also, the z-score in test [6] is 1.15 (inactive).
As for `CC1(C)CCC=[N+]1[O-]`, the period change in test [1] is -0.065 h (inactive). Besides, the inhibition in test [2] is -2% (inactive). Moreover, the fluorescence ratio (interference) in test [3] is 1 (inactive). The fold change in test [4] (setting [7]) is 0.955 (inactive); in test [4] (setting [8]) it was 0.876. For the same compound, the cell count came out at 9650 in test [4] (setting [9]) and 10100 in test [4] (setting [10]). Moreover, the compound was called inactive in test [5]. Moreover, the z-score in test [6] is 0.285 (inactive).
